High-throughput results (PubChem)
CHT PAM – CHT positive allosteric modulators, primary screen, cell-based, membrane potential dye, choline EC20; High affinity choline transporter 1 (Homo sapiens), Q9GZV3; CHT-expressing cells; hits give high values; LV-AA mutant CHT in HEK293 cells; B-score at 10 µM; AID 488977, 2010; 310,000 tested, 0.49% active;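 active = initial fluorescence not abnormally high and integrated response B-score, plate-corrected, over 3 SD above library mean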
Target sequence (Q9GZV3 whole entry, looked up): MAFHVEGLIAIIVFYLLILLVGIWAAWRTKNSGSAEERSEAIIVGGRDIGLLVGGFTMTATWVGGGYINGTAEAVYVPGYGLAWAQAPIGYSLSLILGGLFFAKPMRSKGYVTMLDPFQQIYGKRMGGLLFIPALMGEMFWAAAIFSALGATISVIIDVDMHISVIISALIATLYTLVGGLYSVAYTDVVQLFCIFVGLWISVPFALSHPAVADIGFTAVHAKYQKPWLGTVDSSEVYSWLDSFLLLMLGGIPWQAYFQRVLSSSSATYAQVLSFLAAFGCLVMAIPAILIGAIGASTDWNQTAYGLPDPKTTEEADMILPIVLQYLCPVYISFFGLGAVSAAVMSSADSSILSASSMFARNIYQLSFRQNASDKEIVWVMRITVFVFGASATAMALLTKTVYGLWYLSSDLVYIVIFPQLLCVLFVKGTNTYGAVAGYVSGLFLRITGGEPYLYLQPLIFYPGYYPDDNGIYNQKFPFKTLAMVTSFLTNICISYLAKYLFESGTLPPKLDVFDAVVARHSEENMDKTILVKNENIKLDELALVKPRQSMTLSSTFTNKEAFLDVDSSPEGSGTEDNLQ
ANO1 block – TMEM16A chloride channel inhibitors, primary screen, cell-based, HTS; Anoctamin-1 (Mus musculus), Q8BHY3; HEK293 TMEM16A/YFP iodide influx fluorescence, ionomycin; normalized B-score (activity score, 25-100; higher = stronger inhibition) at 10 µM; 310,000 tested, 1.2% active; AID 588511, 2011;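 active = ratio plate-corrected score three or more library SD toward inhibition, starting fluorescence score within five deviations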;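 note: score derived from kinetic fluorescence span divided by baseline fluorescence per well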
CHT inh – inhibitors of human choline transporter CHT. CHT-expressing cells, membrane potential dye, choline response; hits give low values. High affinity choline transporter 1 (Homo sapiens), Q9GZV3. B-score at 10 µM. 310,000 tested, 0.86% active;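 active = B-score over 3 SD under the library average, and starting fluorescence ratio not unusually high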;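 note: choline stimulus applied at its EC90 after an EC20 pre-addition; B-score computed on integrated fluorescence ratio after choline addition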
TMEM16A act – TMEM16A chloride channel activators or potentiators, primary screen, cell-based, HTS. Anoctamin-1 (Mus musculus), Q8BHY3. HEK293 TMEM16A/YFP-H148Q/I152L, iodide quench fluorescence; hits give low values. B-score at 10 µM. 340,000 tested, 0.3% active;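 active = fluorescence-ratio B-score plate-corrected deviation score at least 3 library SD below zero, with starting fluorescence score within 5 deviations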;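 note: channel opened by trigger with iodide after compound preincubation; score built on the fluorescence ratio of max minus min over baseline; more negative score means more quench and so TMEM16A activation or potentiation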
CHT inh conf – CHT inhibitors, confirmation, cell-based, membrane potential dye, duplicate; shares compounds with CHT inh; CHT-expressing cells, choline membrane potential dye; LV-to-AA substituted CHT, HEK293 cells; CHT activity remaining % of control (hits give low values), % at 10 µM; 2,400 tested, 70% active; AID 493221, 2011;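 active = choline transporter activity left, mean of duplicates at 10 µM, below buffer-only control mean minus 3 SD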;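 note: depolarization triggered by choline at its EC90 following an EC20 pre-addition; 0% = hemicholinium-3 full block and 100% = buffer-only control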
HEK293 MPD ctr – membrane potential effects in parental HEK293, counter-screen for CHT inhibitor project, cell-based, membrane potential dye | 2,400 tested, 4% active | AID 493222, 2011 | choline response; active = decrease or increase beyond buffer ±3SD | membrane potential ratio readout (active if shifted either direction beyond buffer ±3SD; no single direction) at 10 µM | shares compounds with CHT inh;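 note: parental cells lack the transporter so any hit is non-specific; ratio is peak minus trough fluorescence over baseline after EC90 choline challenge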
An asterisk follows results filed as active; i = inactive; nt = no result shown. Shown are actives, neighbours in structure and some others; about 2.4% of the full set was active somewhere.

SMILES | CHT PAM | ANO1 block | CHT inh | TMEM16A act | CHT inh conf | HEK293 MPD ctr
CC(C)c1nc(C(=O)N2CCCC(CCC(=O)N(C)CCc3ccccn3)C2)cs1 (stereo not given) | i | i | -5.44* | i | i | i
COc1ccc(C(=O)NCc2cnn(C)c2C)cc1OC1CCN(C(C)C)CC1 | i | i | -11.4* | i | 11.9%* | i
CN(Cc1ccccc1)C(=S)Nc1ccc2nc3n(c(=O)c2c1)CCCCC3 | i | i | -6.96* | i | i | i
CCOC(=O)N1CCN(C(=O)c2ccc3nc(SCc4ccc(F)cc4)n(C)c3c2)CC1 | i | i | -4.94* | i | i | i
CCOc1ccc(C(=O)C(CCC(CN(C)C)C(=O)c2ccc(OCC)cc2)CN(C)C)cc1 (stereo not given) | nt | nt | nt | i | nt | nt
Cc1ccc(NC(=O)CN2C(=O)NC3(CCc4ccccc43)C2=O)cc1Cl (stereo not given) | i | i | -10.5* | i | 33.5%* | i
O=S(=O)(Nc1ccc2c(c1)OCCO2)c1ccc(F)c(F)c1 | i | i | i | i | nt | nt
CCOC(=O)C1CCN(C(=O)CSC2=NCCS2)CC1 | i | i | i | i | nt | nt
COc1ccc(C(=O)N(C)C2CCCc3ccccc32)cc1OC1CCN(C(C)C)CC1 (stereo not given) | i | i | -9.97* | i | 14.5%* | i
O=C1N(Cc2ccc(F)cc2Cl)c2ccccc2C12OCCCO2 | i | i | i | i | nt | nt
CCOc1ccc(C(=O)NCC(=O)NCC(c2ccc(OC)cc2)N2CCOCC2)cc1OCC (stereo not given) | i | i | i | i | nt | nt
Cc1cccc(C)c1-n1nnnc1C(C)(C)N1CCN(N=O)CC1 | i | i | -7.17* | i | i | i
O=C(O)c1ccc(-c2nc(-c3ccccc3Cl)cs2)cc1 | i | i | -5.43* | i | 39.5%* | i
CC1CCN(S(=O)(=O)N2CCC(C(=O)NCc3ccc4c(c3)OCO4)CC2)CC1 | i | i | i | i | nt | nt
CCn1cc(/C=C(\NC(=O)c2ccccc2F)C(=O)N2CCOCC2)c2ccccc21 | i | i | -5.1* | i | 46.3%* | i
O=C(CCC(C(=O)O)N1C(=O)c2ccccc2C1=O)Nc1ccccc1 (stereo not given) | nt | nt | nt | i | nt | nt
O=C(Oc1ccccc1N1C(=O)C2CCCCC2C1=O)c1ccccc1 (stereo not given) | i | i | i | i | nt | nt
O=C(O)CCCCCNC(=O)CCn1nnc2ccccc2c1=O | i | i | i | i | nt | nt
CCOc1ncccc1C(=O)N1CCN(c2cccc(C)c2C)CC1 | nt | nt | nt | i | nt | nt
COc1ccc(N2C(=O)CC(NNC(=O)c3ccco3)C2=O)cc1 (stereo not given) | i | i | i | i | nt | nt
O=c1c2c3c(sc2n2cnnc2n1CCc1ccccc1)CCCC3 | i | i | i | i | nt | nt
Oc1c(Cl)cc(Cl)cc1C=Nc1ccc2c(c1)OCCO2 | i | i | -5.14* | i | 62.5%* | i
CC(=O)OC(C(=O)NC1CCCCC1)c1ccc(Cl)c(Cl)c1 (stereo not given) | i | i | -10.9* | i | i | i
CCn1cc(/C=C(\NC(=O)c2ccccc2OC)C(=O)NCCCn2ccnc2)c2ccccc21 | i | i | i | i | nt | nt
CCN1CCN(CC(=O)N2N=C(c3cccs3)CC2c2ccc(OC)c(OC)c2)C(=O)C1=O (stereo not given) | i | i | i | i | nt | nt
SMILES | CHT PAM | ANO1 block | CHT inh | TMEM16A act | CHT inh conf | HEK293 MPD ctr
CCC1CCCCN1CCCNC(=O)c1ccc(N2CCOCC2)c(NS(=O)(=O)c2ccc(OC)cc2)c1 (stereo not given) | i | i | -6.79* | i | 42.3%* | i
Cc1ccc(CS(=O)Cc2ccc(C(=O)NC3CCCC(C)C3C)o2)cc1 (stereo not given) | i | i | -9.68* | i | 19.6%* | i
COc1ccc(C(=O)N(C)Cc2ccc(C)o2)cc1OC1CCN(C(C)C)CC1 | i | i | -6.33* | i | 29.6%* | i
CN1CCN(c2ccc(NC(=O)c3ccc(Cl)cc3Cl)cc2)CC1 | i | i | -6.45* | i | 40.9%* | i
Cc1cccc(OCc2ccc(C(=O)Nc3cc(C)on3)o2)c1 | i | i | i | i | nt | nt
O=C(Cn1nc(C(F)(F)F)c2c1CCCC2)NC1CCCC1 | i | i | -5.77* | i | 51.6%* | i
Cc1ccc(NC(=O)CSc2nc(N)c3cc4c(nc3n2)CCCC4)cc1 | i | i | i | i | nt | nt
CC(=O)/C=C/c1ccc2ccccc2n1 | i | i | -5.33* | i | i | i
O=C(CN1C(=O)c2ccccc2C1=O)Nc1ccc(Cl)cn1 | i | i | -5.11* | i | i | i
CCCCCCCSc1nnc(-c2ccccc2N)c(=O)[nH]1 | i | i | i | i | nt | nt
Cc1ccc(/C=C/C(=O)OCC(=O)Nc2cccnc2Cl)o1 | nt | nt | nt | i | nt | nt
N#Cc1c(Cl)nc2c(c1C#N)CCCC2 | i | i | i | i | nt | nt
COc1ccc2[nH]c(=O)c(CN(Cc3cccs3)C(=S)Nc3ccccc3)cc2c1 | i | i | -5.34* | nt | i | i
O=C(Cc1ccccc1)Nc1ccc(Cl)cn1 | i | i | i | i | nt | nt
COc1ccc(N2CCN(C(=O)c3cccc(NS(=O)(=O)c4cccc(F)c4)c3)CC2)cc1 | nt | nt | nt | i | nt | nt
N=c1c2c3c(sc2ncn1Cc1ccccc1)CCCC3 | i | i | i | i | nt | nt
CCc1cc2c(=O)n(CC)c(SC(C)C(=O)Nc3c(C)n(C)n(-c4ccccc4)c3=O)nc2s1 (stereo not given) | i | i | -5.58* | i | i | i
O=C(NCc1cccnc1)c1cc(Sc2cccc(Cl)c2)nc2ccccc12 | i | i | i | i | nt | nt
O=C1OC(CC(=O)N(Cc2nnc(-c3ccc(Cl)cc3)o2)C2CC2)c2ccccc21 (stereo not given) | nt | nt | nt | i | nt | nt
COc1cccc(CCNC(=O)c2ccc(OC)c(OC3CCN(C(C)C)CC3)c2)c1 | i | i | -13.4* | i | 12.0%* | i
